Compound activity from PubChem.
ssDAF12 agonist: S. stercoralis DAF-12 activation, primary screen; HEK293 ssDAF-12/GRIP1 lit1-tk-luc reporter, luminescence; % of 3 µM dafachronic acid response; activation, % at 6.8 µM; 1% of 370,000 active;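 active means activation above the mean over all tested compounds plus 3 SD, cut at about 0.9% in these data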
Wnt bcat act: Wnt/beta-catenin pathway activation | 1.2% of 300,000 active | Wnt/beta-catenin reporter cell assay, activator, plate reader | AID 743398 | activation, % at 9.35 µM; in the data active means activation above about 30%, passing the limit was not always enough; inconclusive means no clear call, values can overlap the other calls
hcDAF-12 act: activators of H. contortus DAF-12 nuclear receptor. HEK293 hcDAF-12 lit1-tk-luc reporter, luminescence; 0% DMSO, 100% Δ7-dafachronic acid. activation, % at 6.8 µM. 1.4% of 370,000 active;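 active means activation above the mean of all tested compounds plus 3 SD, cut at about 5.5% in these data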
DAX1 inh: inhibitors of DAX1 repression of SF-1 activated StAR promoter. 1.1% of 370,000 active. inhibition, % at 6.8 µM. HEK293T StAR-luciferase reporter, SF-1/DAX-1 repression relief;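 active means inhibition above the mean over all tested compounds plus 3 SD, cut at about 3.6% in these data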;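 further: higher inhibition means more luminescence from relief of DAX-1 repression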
hgDAF-12 ag: activates the H. glycines DAF-12 receptor ligand-binding domain; HEK293 GAL4-hgDAF12 UAS-luciferase reporter, agonist luminescence; normalized to butyrate control; activation, % at 6.8 µM; 1.8% of 370,000 active; AID 687014;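 active means activation above a cutoff set at the mean of all screened compounds plus 3 SD, cut at about 10% in these data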
esBAF inh: inhibitors of esBAF chromatin remodeling in mouse ES cells; AID 602393; 2% of 350,000 active; reporter increase, % at 12.5 µM; Bmi1-luciferase knock-in reporter, 24 h; 100% = twice the neutral-well signal; in the data active means activation above about 40%; inconclusive means no clear call, values can overlap the other calls;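 further: a rise in the Bmi1 reporter signal indicates esBAF inhibition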
DAX1 conf: NR0B1 (human) inhibition, confirmation; shares compounds with DAX1 inh; HEK293T StAR-promoter luciferase reporter, SF-1/DAX-1 repression; inhibition, % at 6.8 µM; 87% of 2,400 active; AID 652134;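 active means inhibition above the average of every tested compound plus 3 SD, cut at about 3.8% in these data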;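 further: active compounds raise luminescence by relieving repression of the StAR reporter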
Target sequence (P51843 whole entry, looked up): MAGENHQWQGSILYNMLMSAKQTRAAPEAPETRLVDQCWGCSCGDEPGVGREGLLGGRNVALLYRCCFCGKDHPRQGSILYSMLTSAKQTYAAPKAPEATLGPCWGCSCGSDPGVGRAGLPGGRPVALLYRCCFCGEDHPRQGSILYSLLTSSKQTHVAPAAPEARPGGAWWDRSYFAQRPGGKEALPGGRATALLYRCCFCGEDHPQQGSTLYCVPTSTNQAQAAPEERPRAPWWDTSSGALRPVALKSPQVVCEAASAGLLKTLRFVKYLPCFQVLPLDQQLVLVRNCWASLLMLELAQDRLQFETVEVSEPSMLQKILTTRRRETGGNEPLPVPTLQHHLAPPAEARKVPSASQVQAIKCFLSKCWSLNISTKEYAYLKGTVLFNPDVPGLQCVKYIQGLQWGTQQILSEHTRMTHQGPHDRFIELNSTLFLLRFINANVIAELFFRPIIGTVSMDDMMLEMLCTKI
SF1 AF2mut Luc: counter-screen for DAX1 inhibitors: nonselective inhibitors with SF-1 AF2 mutant; shares compounds with DAX1 inh; HEK293 StAR-luciferase, luminescence; inhibition, % at 6.8 µM; 78% of 2,400 active; AID 652136;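 active means inhibition above the mean of all tested compounds plus 3 SD, cut at about 3% in these data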
A number is an active result; i = inactive; ? = inconclusive; nt = no result given. An excerpt weighted towards active compounds, which were near 4.2% of everything screened.

SMILES	ssDAF12 agonist	Wnt bcat act	hcDAF-12 act	DAX1 inh	hgDAF-12 ag	esBAF inh	DAX1 conf	SF1 AF2mut Luc
O=C(C[C@H]1CC[C@@H](NC(=O)c2cccc(F)c2)[C@@H](CO)O1)NCCN1CCCC1	nt	nt	nt	nt	nt	i	nt	nt
N/C(=N\OC(=O)c1ccco1)c1ccc(Br)cc1	i	nt	i	4.7	i	i	7.2	4.4
Cc1ccc(S(=O)(=O)N(C)C)cc1NC(=O)COC(=O)/C=C/c1ccc2ccccc2n1	i	i	i	5.0	i	nt	i	i
COc1c(OC(C)=O)ccc(/C=C/c2ccc3ccccc3n2)c1[N+](=O)[O-]	i	i	i	5.1	i	i	12	6.2
COc1ccc(NC2=NCCCCC2)cc1	i	i	i	i	i	i	nt	nt
Cc1ccc2nc(NC(=O)CCn3c(=O)sc4ccccc43)sc2c1	i	i	i	i	i	i	nt	nt
O=C(C[C@H]1C[C@H]2c3cc(NC(=O)C4CCC4)ccc3O[C@H]2[C@H](CO)O1)NCCN1CCCCC1	nt	nt	nt	nt	nt	i	nt	nt
O=C(O)c1ccccc1NC(=O)C1CCCO1 (configuration not stated)	i	i	i	i	i	i	nt	nt
CCc1cc2c(N=Nc3c(O)[nH]c4ccccc34)ncnc2s1	i	nt	i	i	i	nt	nt	nt
O=C(Nc1ccc(Br)cc1)N1CCCCCC1	i	i	i	7.2	i	?	4.8	3.3
C[C@@H]1CN([C@@H](C)CO)C(=O)Cc2cc(NC(=O)CCN3CCOCC3)ccc2O[C@H]1CN(C)C(=O)Nc1ccc(F)cc1	nt	nt	nt	nt	nt	i	nt	nt
COc1ccc(-c2noc(COc3ccc4c(c3)OCO4)n2)cc1	i	nt	i	i	i	i	nt	nt
CN1CCN(c2ccc(NC(=O)c3ccc(Br)o3)cc2)CC1	i	i	i	6.2	12	i	8.3	6.1
COc1ccc(NC(=O)c2ccccc2NC(=O)C2CC=CCC2C(=O)O)cc1 (configuration not stated)	i	i	i	5.6	12	i	4.0	3.4
Cc1noc(C)c1NC(=O)Nc1cccc2c1O[C@@H](CN(C)Cc1ccc(C(=O)O)cc1)[C@H](C)CN([C@H](C)CO)C2=O	nt	nt	nt	nt	nt	i	nt	nt
COc1ccc(C(CNC(=O)c2cccc(S(=O)(=O)N3CCCC3)c2)N2CCCC2)cc1 (configuration not stated)	i	i	i	5.6	i	i	i	i
O=C(CSc1nnc(NC(=O)c2ccccc2)s1)NCC1CCCO1 (configuration not stated)	i	i	i	6.2	i	i	4.2	4.3
NC(=O)c1ccccc1NC(=O)COc1ccc(Cl)cc1	i	i	i	i	i	?	nt	nt
CCC(=O)N(C)C[C@H]1Oc2ncc(C#CC(C)(C)O)cc2C(=O)N([C@H](C)CO)C[C@H]1C	nt	nt	nt	nt	nt	i	nt	nt
CCOc1ccccc1N1CC(C(=O)NCCC2=CCCCC2)CC1=O (configuration not stated)	i	i	i	5.2	i	46.0	4.1	3.3
N/C(=N\N=C\c1ccc2c(c1)OCO2)c1nonc1N	i	i	5.9	6.2	i	nt	18	9.6
Oc1ccc(C[C@H]2CNC(=S)N2CC2CCCN2C[C@H](Cc2ccccc2)N2C[C@H](Cc3ccc(O)cc3)N(CC3CCCCCC3)C2=S)cc1 (some centres not stated)	i	i	i	4.9	i	i	i	i
O=C1c2ccccc2C(=O)C1c1ccccn1	i	i	i	i	i	nt	nt	nt
Cc1ccc(Cn2cc(CN3CC(N4CCCC4)CS3(=O)=O)nn2)cc1 (configuration not stated)	i	i	i	i	i	nt	nt	nt
Cc1ccc(C(=O)Nc2ccc(Cl)cc2C)c(Cl)c1	i	i	i	6.7	12	i	7.2	5.4
SMILES	ssDAF12 agonist	Wnt bcat act	hcDAF-12 act	DAX1 inh	hgDAF-12 ag	esBAF inh	DAX1 conf	SF1 AF2mut Luc
O=C1N=c2ccccc2=C1c1sc(Nc2ccc(O)cc2)nc1O	i	i	i	i	i	nt	nt	nt
O=C(O)CC1=C(O)C(=O)N(c2ccccc2)C1c1ccccc1 (configuration not stated)	i	i	i	i	i	i	nt	nt
Cc1noc(C)c1NC(=O)Nc1cccc2c1O[C@@H](CN(C)C(=O)Nc1ccc3c(c1)OCO3)[C@H](C)CN([C@@H](C)CO)C2=O	nt	nt	nt	nt	nt	i	nt	nt
Cc1ccc(F)cc1NC(=O)COC(=O)c1ccc2ncsc2c1	i	i	i	4.7	i	i	i	i
O=C(NCC[C@@H]1CC[C@H](NC(=O)Nc2cc(F)ccc2F)[C@@H](CO)O1)Nc1ccc(F)cc1	nt	nt	nt	nt	nt	i	nt	nt
Cc1ccc(S(=O)(=O)Nc2cccc3c2O[C@H](CN(C)S(=O)(=O)c2ccccc2)[C@@H](C)CN([C@H](C)CO)C3=O)cc1	nt	nt	nt	nt	nt	i	nt	nt
C[C@@H]1CN([C@H](C)CO)C(=O)c2cc(Br)cnc2O[C@H]1CN(C)C(=O)Nc1ccccc1	nt	nt	nt	nt	nt	i	nt	nt
CCOC(=O)C1(Cc2cccc(OC)c2)CCCN(C(=O)CCN2CCCO2)C1 (configuration not stated)	i	i	i	4.8	11	68	7.0	5.8
Oc1ccc(C=NN=Cc2ccco2)c(O)c1	i	i	i	4.6	i	nt	7.2	4.8
COc1ccc(-c2coc3cc(O)ccc3c2=O)cc1O	i	i	i	5.0	13	i	6.5	3.3
O=C(Nc1nccs1)c1ccc(-c2ccccc2[N+](=O)[O-])o1	i	35.1	i	5.2	i	86.2	7.2	6.3
CN(C)CCN(C(=O)c1ccc2c(c1)OCCO2)c1nc2cc3c(cc2s1)OCO3	i	i	i	i	i	i	nt	nt
Nc1ccc(-c2nc3ccccc3[nH]2)cc1	i	?	i	5.2	11	i	9.9	6.8
Cc1ccc(NC(=O)c2ccc(NCc3ccc(F)cc3)nc2)cc1	i	i	i	i	i	i	nt	nt
C[C@H](CO)N1C[C@H](C)[C@H](CN(C)Cc2ccc(-c3ccccc3)cc2)Oc2ccc(NC(=O)C3CC3)cc2C1=O	nt	nt	nt	nt	nt	i	nt	nt
O=C(CNC(=O)c1cccs1)c1ccc(F)cc1	i	i	i	4.7	13	i	16	6.9
CC1(C)CC(=O)C2=C(C1)Nc1ccccc1S2	i	i	i	i	i	nt	nt	nt
Fc1ccc(-n2nnc(-c3ccccc3Br)n2)cc1	i	i	i	i	i	i	nt	nt
O=C(Nc1ccccn1)c1ccc(C(=O)c2ccccc2)cc1	i	?	i	9.0	13	nt	11	4.7
C[C@@H]1CN([C@H](C)CO)C(=O)c2cc(NC(=O)C3CCCCC3)ccc2O[C@@H]1CN(C)C(=O)Nc1ccccc1	nt	nt	nt	nt	nt	i	nt	nt
Cc1noc(C)c1NC(=O)Nc1cccc2c1O[C@@H](CN(C)S(=O)(=O)c1ccccc1)[C@@H](C)CN([C@@H](C)CO)C2=O	nt	nt	nt	nt	nt	i	nt	nt
